D2 PAM-1: HTS Assay for Positive Allosteric Modulators of the Human D2 Dopamine Receptor: Primary Screen for Potentiators; potentiation, % at 10 µM; 340,000 compounds, 0.34% hits; HEK293 T-REx D2, calcium flux, EC20 dopamine potentiation; D(2) dopamine receptor (Homo sapiens), P14416; AID 485347, 2010;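 active means potentiation over 3 SD above the plate norm, cut at about 30% in these data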; further: 0% is about no effect
Target sequence (P14416 whole entry, looked up): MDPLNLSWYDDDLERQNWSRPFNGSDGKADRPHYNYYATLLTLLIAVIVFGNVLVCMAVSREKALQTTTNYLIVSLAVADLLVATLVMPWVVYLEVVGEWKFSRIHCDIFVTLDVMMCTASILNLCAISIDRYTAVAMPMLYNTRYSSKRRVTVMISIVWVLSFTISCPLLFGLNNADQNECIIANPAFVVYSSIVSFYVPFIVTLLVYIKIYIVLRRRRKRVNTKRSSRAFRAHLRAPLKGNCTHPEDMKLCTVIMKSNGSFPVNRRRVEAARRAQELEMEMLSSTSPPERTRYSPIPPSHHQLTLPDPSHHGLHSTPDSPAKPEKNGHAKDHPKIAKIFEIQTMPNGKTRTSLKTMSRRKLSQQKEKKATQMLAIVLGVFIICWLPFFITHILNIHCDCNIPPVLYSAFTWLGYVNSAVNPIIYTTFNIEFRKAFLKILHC
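Potentiation of an EC20 dopamine calcium response measured kinetically over 180 s, after a preceding 180 s compound-only read flagging agonists. Cells: inducible Hek293 Trex D2 line, 4000/well, cultured overnight at 30 C before dye loading.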
D2 ag-1: HTS Assay for Allosteric Agonists of the Human D2 Dopamine Receptor: Primary Screen for Agonists | HEK293 T-REx D2 cells, calcium flux agonist mode | activation, % at 2 µM | 340,000 compounds, 0.53% hits | AID 485358, 2010 | D(2) dopamine receptor (Homo sapiens), P14416;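 active means activation over 3 SD above normal in the single-dose calcium agonist read, cut at about 30% in these data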; further: 0% is about no effect
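Agonism is scored from calcium flux in a force-coupled, inducible HEK293 cell line expressing D2, read kinetically for 180 s after compound addition against dopamine controls.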
D2 antagonist: HTS Assay for Allosteric Antagonists of the Human D2 Dopamine Receptor: Primary Screen for Antagonists; inhibition, % at 10 µM; AID 485344, 2010; HEK293 TREx D2 cells, calcium flux, dopamine EC80; 340,000 compounds, 2% hits; D(2) dopamine receptor (Homo sapiens), P14416; in the data active means inhibition above about 30%; inactive means below that, where a call was filed; further: 0% is about no effect
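Read-out: kinetic calcium fluorescence (1 cycle/s) in inducible HEK293 T-REx D2 cells after an EC80 dopamine addition that followed 180 s compound preincubation. Loss of the dopamine response indicates antagonism.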
D2 ag-2: Beta-Arrestin HTS for Positive Allosteric Modulators of the Human D2 Dopamine Receptor: Agonists; D(2) dopamine receptor (Homo sapiens), P14416; DiscoveRx PathHunter D2 beta-arrestin, luminescence, 90 min; 100% = 57 uM dopamine signal; activation, % (test concentration not listed); 360,000 compounds, 0.084% hits; AID 624465, 2012; in the data active means activation above about 40%; inconclusive means between about 15% and that limit
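DiscoveRx PathHunter D2 beta-arrestin cells (2,100/well) attached overnight, then compound-stimulated 90 min at 37 C in HBSS/10 mM HEPES/0.1% Tween-20 buffer; beta-galactosidase complementation read by luminescence after 1 h at ambient temperature. Dopamine 57 uM final (EC100) as control.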
D2 PAM-2: Beta-Arrestin HTS for Positive Allosteric Modulators of the Human D2 Dopamine Receptor: Potentiators; AID 624464, 2012; D(2) dopamine receptor (Homo sapiens), P14416; DiscoveRx D2 beta-arrestin cells, luminescence, 90 min; 100% = 57 uM dopamine signal; potentiation, % (concentration not given with the values); 360,000 compounds, 0.23% hits; in the data active means potentiation above about 50%; inconclusive means mostly about 30% to 49%
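PathHunter D2 cells, attached overnight at 37 deg C, received compound in DMSO plus dopamine at EC20 (50 nM final) for 90 min at 37 deg C. Beta-arrestin recruitment was read as luminescence after 1 h with detection reagent at ambient temperature.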
D3 arrestin ag: qHTS of D3 Dopamine Receptor Agonist: D3 Dopamine Receptor B-arrestin Agonist Confirmatory Assay; shares compounds with D2 ag-1; DiscoveRx D3 beta-arrestin cells, luminescence, 90 min; Potency, µM (highest dose often 76.9 µM), without a hit: at the top dose activation, usual class: activators; 2,300 compounds, 4% hits; AID 720506, 2013;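 further: potency means the concentration at half of the fitted maximal effect; 100% = dopamine control response; nearly all actives have a fitted effect of over 70% in size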
D2 ag-3: qHTS of D3 Dopamine Receptor Agonist: D2 Dopamine Receptor B-arrestin Agonist Counterscreen | shares compounds with D2 ag-1 | DiscoveRx PathHunter D2 beta-arrestin, luminescence, 90 min; response scale: percent relative to full dopamine signal | Potency, µM (series often up to 76.9 µM), inactives show at the highest dose activation, most hits filed as activators | 2,300 compounds, 5.9% hits; further: potency means the concentration at half of the fitted maximal effect; % of control where 0% means no effect; nearly all actives have a fitted effect of over 70% in size
The depositor's hits bear a star; ? = inconclusive; . = no result shown. Sampled rows, rich in hits. Any-hit rate of the full collection: about 2.4%. Unless noted, the call rests on the fitted dose curve; in most records, active means well fitted activation curve with a large enough effect; inconclusive means small, poorly fitted or top-dose-only effect; inactive means flat fitted curve, though single readings scatter.

SMILES | D2 PAM-1 | D2 ag-1 | D2 antagonist | D2 ag-2 | D2 PAM-2 | D3 arrestin ag | D2 ag-3
O=C1CN(C(=O)COC(=O)[C@@H]2CCCN2S(=O)(=O)c2ccc(Cl)cc2)c2ccccc2N1 | . | . | . | 0 | -12 | . | .
CC[n+]1c(/C=C/C=C/N(C(C)=O)c2ccccc2)sc2cc(OC)ccc21 | -14 | 73* | 15 | 12 | -30 | 21% | ?
CCOC(=O)CN1C(=O)C(Sc2n[nH]c(-c3cccc(C)c3)n2)CCc2ccccc21 (stereo not given) | -22 | -1 | -13 | 0 | -22 | . | .
O=C(CCNC(=O)N1CCn2c1nc1ccccc12)NCc1ccc(F)cc1 | 7 | -1 | 3 | -1 | -9 | . | .
CC(C)NC(=O)c1cc2c(Cl)nc3ccccc3c2s1 | -5 | 0 | . | . | . | . | .
O=C(CN1CCN(c2ccccn2)CC1)Nc1ccccc1F | -15 | 73* | 57* | 9 | 6 | 29% | 28%
C=CCN1CCc2nc(N)sc2CC1 | -23 | 88* | 89* | 69* | 81* | 0.089µM* | 0.045µM*
CC(CCO)Nc1nc2c(c(=O)n(C)c(=O)n2C)n1Cc1ccc(Br)cc1 (stereo not given) | 10 | -1 | . | . | . | . | .
Cc1ccc(-c2nc(S(=O)(=O)c3ccc(Cl)cc3)c(N3CCCCC3)o2)cc1 | -8 | 0 | . | . | . | . | .
O=C(NCc1nnc(SCC(=O)N2CCCC2)o1)c1c(F)cccc1Cl | 0 | -1 | -18 | -2 | 7 | . | .
COCCN=c1scc(-c2cccs2)n1/N=C/c1ccc(O)c(O)c1O | -20 | 78* | 73* | 94* | 76* | 25µM* | 7.1µM*
CCCCN(CC)CCCNC(=S)Nc1ccc2nc(N3CCN(CC)CC3)cc(C)c2c1 | -28 | 60* | 41* | 4 | -10 | ? | 15%
Cc1cc(NC(=O)CSc2nnc(-c3cccnc3)n2Cc2ccccc2)no1 | -5 | 0 | -31 | -2 | -33 | . | .
Cc1cccc(NC(=O)CSc2nccn2-c2cccc(Cl)c2)c1C | . | 0 | . | . | . | . | .
COc1ccc(NC(=O)CSc2nc(-c3cc(OC)c(OC)c(OC)c3)[nH]c2-c2ccc(F)cc2)cc1 | -24 | 1 | . | . | . | . | .
CS(=O)(=O)N(CC(=O)NCCSCc1ccccc1)c1cc(C(F)(F)F)ccc1Cl | 8 | -2 | . | . | . | . | .
C=Cc1ccc(Cn2c(C)c(CNCCc3ccc(OCC)cc3)c(C(=O)O)c2C)cc1 | 6 | 1 | . | . | . | . | .
O=C(Cn1c(=O)oc2cc(S(=O)(=O)N3CCCCCC3)ccc21)Nc1cccc(C(F)(F)F)c1 | -7 | 0 | . | . | . | . | .
COc1ccc(OC)c(NC(=O)c2cccc(N3C(=O)C4C5CCC(C5)C4C3=O)c2)c1 (stereo not given) | . | . | . | 11 | 5 | 19% | ?
Cc1ccc2c(=O)cc(C(=O)Nc3ccc(S(=O)(=O)Nc4ncccn4)cc3)oc2c1C | 6 | . | . | . | . | . | .
CC(=O)Nc1nc(CCN2C(=O)c3ccccc3C2=O)cs1 | -1 | 2 | -7 | -1 | 1 | . | .
COc1ccc(CCN2CC(C(=O)NCc3nc4ccccc4n3C)CCC2=O)cc1 (stereo not given) | 0 | 1 | -8 | -1 | -6 | . | .
Cc1ccc(N2CC(NC(=O)c3cc4ccccc4o3)CC2=O)cc1 (stereo not given) | 3 | 0 | . | . | . | . | .
C=CCN1C(=O)/C(=C/C=C2/N(CC)c3ccc(S(=O)(=O)N(C)C)cc3N2CC)SC1=S | 1 | 52* | 16 | -3 | -16 | . | .
O=C(Nn1cnnc1)c1ccncc1 | -4 | 0 | 9 | -2 | -2 | -7% | -2%
SMILES | D2 PAM-1 | D2 ag-1 | D2 antagonist | D2 ag-2 | D2 PAM-2 | D3 arrestin ag | D2 ag-3
CC(CCc1ccc(O)cc1)N1CCC(Oc2ccc(C(=O)N3CCCC3)cc2)CC1 (stereo not given) | -21 | 60* | 39* | 13 | -12 | ? | 18%
O=C(CSc1cc(Cl)ccc1Cl)NC1CC1 | 15 | 0 | 0 | -5 | -6 | . | .
COC(=O)CSc1ncc2c(n1)-c1ccccc1N(Cc1ccc(Cl)cc1)S2(=O)=O | 10 | 0 | . | . | . | . | .
Cc1ccc(C)c(Cn2c3ccccc3c3cnn(CC(=O)NCCCN4CCCCC4)c(=O)c32)c1 | . | . | . | -6 | -11 | . | .
Cc1nnc(NC(=O)CCC2CCCCC2)s1 | . | . | . | -3 | -4 | . | .
COc1ccc(CN2CCN(c3ncccn3)CC2)c(OC)c1 | -5 | 56* | 69* | 45* | 16 | ? | ?
COc1ccc(Cc2c(-c3ccc(F)cc3)nc3ccc(Cl)cn23)c(C)c1 | . | . | . | -5 | -3 | . | .
Cc1ccc(/C=N/c2sc3c(c2C#N)CCCCC3)o1 | . | . | . | 14 | -3 | ? | 29%
C/C(Cn1cnc([N+](=O)[O-])n1)=N\NC(=O)c1ccccc1 | -9 | -1 | -7 | -1 | 2 | . | .
CC(=O)c1ccc(NC(=O)c2noc3c2CSc2ccccc2-3)cc1 | 4 | 0 | . | . | . | . | .
CN(C)C(CNC(=O)c1sc2ccccc2c1Cl)c1ccco1 (stereo not given) | . | . | . | -2 | -47 | . | .
CCCN(CC1CC1)C(=O)COC(=O)c1oc2c(F)cccc2c1C | -18 | 43* | 41* | ? | 15 | 25% | ?
O=C(CCN1CCN(c2ccccc2)CC1)NNC(=O)Cc1ccccc1Cl | -25 | 81* | 48* | 9 | -20 | 6% | 18%
CCN(CC)S(=O)(=O)c1cccc(-c2nnc(SCC(=O)c3cc(C)n(C4CC4)c3C)o2)c1 | 3 | 1 | -5 | 0 | 11 | . | .
O=C(c1ccco1)N1CCN(C/C=C/c2ccccc2)CC1 | -28 | 89* | 1 | 41* | ? | ? | ?
N#Cc1ccsc1NC(=O)CN1CCN(c2ccccn2)CC1 | -7 | 41* | 31* | ? | 5 | ? | ?
O=C(Nc1nnc(SCc2ccc(F)cc2)s1)C1CC(=O)N(c2ccc3c(c2)OCCO3)C1 (stereo not given) | -27 | 43* | -8 | -2 | -2 | 8% | -4%

Assay outcomes deposited in PubChem by National Center for Advancing Translational Sciences (NCATS).
